# In PubChem BioAssay (NCI):
# Compounds without any hit were thinned out: in the full panel of roughly 83,000, 20% have a hit.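 A percent growth of 40 corresponds to 60% growth inhibition; 0 means no net growth; -100 means all cells died. Active threshold: below 10.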 Active and inactive are the calls of the source.
# System: HS 578T breast
# Experiment: NCI-60 one-dose screen, 48 h (100 = growth as untreated, 0 = no growth, -100 = all killed)
# Conditions: 10 µM unless noted
# Experimental: Growth inhibition of the HS 578T human tumor cell line is measured as a screen for anti-cancer activity. Cells are grown in 96 well plates and exposed to the test compound for 48 hours. Compounds are tested at a single concentration, which is 10^-5 M for most compounds. The reported endpoint is percent growth (GI% or GIPRCNT), where numbers from 0 - 100% represent growth inhibition, and numbers from -100% - 0 represent cell death. For example, a value of 40 represents 60% growth inhibition. A value of 0 means no net growth occurred over the course of the experiment. A value of -40 indicates 40% of cells at the beginning of the experiment died by the end of the experiment. A value of -100 means all cells are dead at the end of the experiment.
# NCI-60 Human Tumor Cell Lines Screen was performed using the standard one-dose NCI protocol, which is described in more detail at https://dtp.cancer.gov/discovery_development/nci-60/default.htm.
# Compounds with GIPRCNT values below 10 were considered active. Activity score was based on GIPRCNT using the following formula: […]
# Score is 0 for GIPRCNT values of 100 or above, 50 for GIPRCNT values of 0, and 100 for GIPRCNT values of -100.
row,SMILES,growth
1,C#C[C@]1(O)CC[C@H]2[C@@H]3CC=C4c5nc(Nc6ccccc6[N+](=O)[O-])sc5CC[C@]4(C)[C@H]3CC[C@@]21C,21.4% (inactive)
2,Cc1cc(C)c(O)c(CNCCCCCCNCc2cc(C)cc(C)c2O)c1,-44.9% (active)
3,C/C=C/C1OC23CCCCC2C(C#N)(C(=N)O3)C1(C#N)C#N (stereo not given),96.9% (inactive)
4,O=C(NNc1ccc(-c2ccccc2)nn1)c1ccccc1,103% (inactive)
5,CCC(C)[C@H](NC(=O)NC(=O)NC(=O)CI)C(=O)OC (stereo not given in full),84.9% (inactive)
6,COc1ccc(-c2cc(-c3ccccc3)nc(SCCCCCC(=O)NO)n2)cc1,56% (inactive)
7,CCCCCCCCCCCCNC(=S)N/N=C/c1ccccc1O,91.7% (inactive)
8,C=C(C)[C@@H]1CC[C@]2(C(=O)NCCNCCNCCN)CC[C@]3(C)[C@H](CC[C@@H]4[C@@]5(C)CCC(=O)C(C)(C)[C@@H]5CC[C@]43C)[C@@H]12,47.8% [100 µM] (inactive)
9,Cc1ccccc1-n1nnc(C(=O)Nc2nc3ccc(F)cc3s2)c1C,73.6% (inactive)
10,CCOC(=O)c1nn(C2CCCCO2)c2ccc(NS(=O)(=O)c3ccc(C)cc3)cc12 (stereo not given),94.9% (inactive)
11,C[C@]12CCc3c(ccc4cc(O)ccc34)[C@@H]1CC[C@H]2O,29.8% (inactive)
12,O=[N+]([O-])c1cc([N+](=O)[O-])c(C(F)(F)F)cc1NN=C(c1ccc(O)cc1)c1ccc(O)cc1,108% (inactive)
13,COc1ccc2c(c1)C(C)Cc1c(ncnc1-n1cnc3ccccc31)N2C (stereo not given),31.6% (inactive)
14,c1cc2ccc1CNCCN1CCNCc3ccc(cc3)Oc3ccc(cc3)CNCCN(CCNCc3ccc(cc3)O2)CCNCc2ccc(cc2)Oc2ccc(cc2)CNCC1,-48.7% (active)
15,CCn1cc(-c2[nH]c(=S)ncc2-c2ccc(Cl)cc2)c(-c2ccc(Br)cc2)n1,108% (inactive)
16,CCN(CC)c1ccc(/C=C/C=C2\NC(=O)NC2=O)cc1,50.4% (inactive)
17,O=C(N/N=C\c1cc(Cl)ccc1O)N/N=C/c1cc(Cl)ccc1O,34.6% (inactive)
18,CCOc1cc(NC(=O)c2ccccc2)c(OCC)cc1N,100% (inactive)
19,CC(C)C1=NOC(=O)C1=Cc1cn(-c2ccccc2)nc1-c1ccc(Br)cc1,70.4% (inactive)
20,C=C(C)[C@@H]1CC[C@]2(COC(=O)c3ccccc3C(=O)O)CC[C@]3(C)[C@H](CC[C@@H]4[C@@]5(C)CC[C@H](OC(=O)c6ccccc6C(=O)O)C(C)(C)[C@@H]5CC[C@]43C)[C@@H]12,-3.77% [100 µM] (active)

row,SMILES,growth
1,CCn1cc(-c2ccnc(NCCNS(=O)(=O)c3cccc4ccccc34)c2)c(-c2cccc(O)c2)n1,95.3% (inactive)
2,C=C(C)[C@@H]1CC[C@]2(C(=O)NCCNCCNCCN)CC[C@]3(C)[C@H](CC[C@@H]4[C@@]5(C)CC[C@H](O)C(C)(C)[C@@H]5CC[C@]43C)[C@@H]12,-23.3% [100 µM] (active)
3,Fc1ccc(NC(=S)c2ccccc2)cc1,101% (inactive)
4,CC(C)=CCC[C@](C)(O)[C@H]1CC[C@]2(C)[C@@H]1CC[C@@H]1[C@@]3(C)CC/C(=N/O)C(C)(C)[C@@H]3CC[C@]12C,-13% [100 µM] (active)
5,O=C(N[C@@H]1CCCc2ccccc21)[C@H](CCC(=O)N1CCN(C2CCCCC2)CC1)N1C(=O)[C@@H](N2C(=O)OC[C@@H]2c2ccccc2)[C@H]1/C=C/c1ccccc1,48.1% (inactive)
6,CCCCNC(=O)NS(=O)(=O)Cc1ccccc1,107% (inactive)
7,ClC1=C(Cl)C(Cl)=C(Cl)C1=Cc1ccccc1,6.95% (active)
8,COc1cc(NCc2ccccc2O)c2ncccc2c1,149% (inactive)
9,C[C@]12CCc3nc(Nc4ccccc4)sc3C1=CC[C@@H]1[C@@H]2CC[C@]2(C)/C(=N/NC(N)=S)CC[C@@H]12,55.9% (inactive)
10,CSc1nc(=S)c2nc(SC)n(-c3ccccc3)c2[nH]1,92.3% (inactive)
11,C=C(C)[C@@H]1CC[C@]2(C(N)=O)CC[C@]3(C)[C@H](CC[C@@H]4[C@@]5(C)C/C(=C/c6cccnc6)C(=O)C(C)(C)[C@@H]5CC[C@]43C)[C@@H]12,25.5% [100 µM] (inactive)
12,NC(=O)c1c(NC(=O)COC(=O)Cc2ccccc2F)sc2c1CCC2,109% (inactive)
13,CCOC(=O)c1nn(C2CCCCO2)c2ccc(NC(=O)CN3CCCC3)cc12 (stereo not given),95.4% (inactive)
14,C=CCCC1(C)NC(=O)NC1=O (stereo not given),105% (inactive)
15,O=C1NC(=O)C(Cc2ccccc2)(Cc2ccccc2)N1,111% (inactive)
16,O=c1[nH]cnc2c1ccn2C1OC(CO)C(O)C1O (stereo not given),74.6% (inactive)
17,C#C[C@]1(O)CC[C@H]2[C@@H]3CC=C4c5nc(Nc6ccccn6)sc5CC[C@]4(C)[C@H]3CC[C@@]21C,-16.8% (active)
18,CCN(CC)c1ccc(/C=C/c2ccc3cc(C)ccc3[n+]2CC)cc1,46.5% (inactive)
19,COc1ccc(C=C2c3ccccc3-c3ccccc32)cc1,56.3% (inactive)
20,CCc1ccc(NC(=O)N[C@@H](Cc2cc(F)cc(F)c2)C(=O)N[C@@H]2C(=O)N3C[C@H](O)C[C@H]3C(=O)N3CCOC[C@H]3C(=O)N[C@@H](C)C(=O)N3C[C@H](C)C[C@H]3C(=O)O[C@H]2C)cc1,41.2% (inactive)
